Assay results reported in PubChem BioAssay.
Activity calls are given as the source filed them.

Tests used:
[1] = tested on: Human papillomavirus type 1a protein E7 (residues 44-93); experiment: HPV1a E7 fragment binders on microarrays, primary screen, biochemical, small-molecule microarray, residues 44-93, 635 nm fluorescence (AID 1108); details: small-molecule microarray binding, fluorescence 635 nm; higher = more signal;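 also: E7 fragment applied at 1 µg/mL in TBST for 1 h at 4 C; score combines spot fluorescence with its signal to noise ratio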
[2] = modulators of HCV replicon luciferase signal, primary screen, HCV replication inhibitor project, Huh7 cells, luciferase reporter (AID 1109); details: 48 h, higher = more signal;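 also: huh7 hepatoma cells harbouring a luciferase neomycin HCV replicon reporter; luciferase luminescence as measure of HCV replicon replication; test concentration not given here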
[3] = molecular target: Left-right determination factor 2 (Homo sapiens) (UniProt O00292); experiment: LEFTY2 binders on small-molecule microarrays, primary screen, biochemical, small-molecule microarray, 635 nm fluorescence scan (AID 1110); details: LEFTY2 binding, higher = more signal
[4] = molecular target: Calmodulin-1 (Homo sapiens) (UniProt P0DP23); experiment: CALM1 binders on microarrays, EGTA buffer, profiling panel, biochemical, small-molecule microarray, Cy5-labelled CALM1 (AID 1111); details: Cy5-CALM1 binding fluorescence, higher = more signal;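 also: labelled calmodulin applied in Tris saline Tween buffer holding calcium plus EGTA and DTT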
[5] = molecular target: Calmodulin-1 (Homo sapiens) (UniProt P0DP23); experiment: calcium-bound CALM1 binders on microarrays, profiling panel, artefact control for SMM control-protein annotation, biochemical, small-molecule microarray, Cy5-labelled CALM1, plus calcium (AID 1112); details: Cy5-CALM1 binding fluorescence, higher = more signal;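 also: score merges spot fluorescence with signal to noise from triplicate slides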
[6] = small-molecule microarray binders of probe aWnt5a, primary screen, biochemical, biotinylated probe, 635/667 nm fluorescence (AID 1113); details: higher = more signal;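 also: score merges 667 nm fluorescence intensity with signal-to-noise per printed feature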
[7] = small-molecule microarray binders of probe aShh, primary screen, biochemical, biotinylated probe, 635/667 nm fluorescence (AID 1114); details: higher = more signal;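 also: probe is biotin-labelled aShh protein from a stem cell growth factor screen; measures binding of labelled protein to compounds printed on the slide; score merges feature fluorescence at 667 nm with signal-to-noise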
[8] = small-molecule microarray binders of probe aNog, primary screen, biochemical, biotinylated probe, 635/667 nm fluorescence (AID 1115); details: higher = more signal;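 also: probe is biotinylated aNog protein used at 0.15 µg/mL for 1 h at 4 C; z-score combines 667 nm fluorescence of each spot with its signal to noise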
[9] = molecular target: Torsin-1A-interacting protein 1 (Homo sapiens) (UniProt Q5JTV8); experiment: LAP1 binders from COS7 cell lysate, primary screen, small-molecule microarray, 635/667 nm fluorescence (AID 1116); details: COS7-hLAP1 lysate binding, 635 nm fluorescence, higher = more signal
[10] = molecular target: Alpha-bungarotoxin (Bungarus multicinctus) (UniProt P60615); experiment: alpha-bungarotoxin binders on microarray, profiling panel, artefact control for SMM control protein annotation, biochemical, small-molecule microarray, Alexa647 label, 635/667 nm fluorescence (AID 1117); details: alpha-BTX-A647 binding fluorescence, higher = more signal
Albumin (Bos taurus) = Albumin (Bos taurus) (UniProt P02769); experiment: bovine serum albumin binders on microarray, profiling panel, artefact control for SMM control protein annotation, biochemical, small-molecule microarray, Alexa647 label, 635/667 nm fluorescence (AID 1118); details: BSA-A647 binding, fluorescence 635 nm, higher = more signal;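 also: score merges 667 nm emission intensity and signal-to-noise per printed compound spot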
[11] = small-molecule microarray binders of probe aXIP, primary screen, biochemical, NeuroSMM set, 635/667 nm fluorescence (AID 1119); details: higher = more signal, called active from +8 up or from −8 down;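 also: probe is the protein aXip251-270 applied at 1 µg/mL to compound-printed slides; binding of probe to printed compounds measured as 667 nm fluorescence plus signal to noise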
[12] = small-molecule binders of probe aNOTCH3, primary screen, biochemical, small-molecule microarray, 635/667 nm fluorescence (AID 1120); details: higher = more signal;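 also: probe is a biotin-tagged antibody raised against NOTCH3 rather than NOTCH3 protein; score merges spot fluorescence near 667 nm with spot signal to noise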
[13] = small-molecule binders of probe aNOTCH2, primary screen, biochemical, small-molecule microarray, 635/667 nm fluorescence (AID 1121); details: higher = more signal;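 also: score merges feature fluorescence read at 667 nm with its signal to noise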
[14] = molecular target: Carbonic anhydrase 2 (Homo sapiens) (UniProt P00918); experiment: CAII small-molecule binders, profiling panel, biochemical, small-molecule microarray, Alexa647-labelled CAII (AID 1122); details: CAII-A647 binding fluorescence, higher = more signal
[15] = COS7 lysate on small-molecule microarray, probe aHis, 635 nm (AID 1123); details: COS7 cell lysate, fluorescence, higher = more signal;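 also: z-score combines 667nm fluorescence intensity with signal-to-noise per printed compound spot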
[16] = compound binding in COS7 lysate, probe aLAP1, primary screen, cell lysate, small-molecule microarray (AID 1124); details: probe aLAP1, fluorescence, higher = more signal;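 also: lysate comes from COS7 cells expressing LAP1 and is applied at 0.3 µg/mL; score merges spot fluorescence near 667 nm with signal-to-noise over triplicate slides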
Sam68 (KHDRBS1) = experiment: Sam68 small-molecule binders, primary screen, biochemical, small-molecule microarray, 635 nm fluorescence (AID 1125); details: small-molecule microarray binding, higher = more signal;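 also: score merges 667 nm channel intensity with signal to noise over triplicate slides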
[17] = tested on: Chordin-like protein 2 (CHRDL2); experiment: CHRDL2 small-molecule binders, primary screen, biochemical, small-molecule microarray, 635 nm fluorescence (AID 1126); details: small-molecule microarray binding, fluorescence 635 nm; higher = more signal;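 also: printed compound slides probed with Chrdl2 protein at 4 µg/mL for 1 h at 4 C; score merges 667 nm emission intensity with signal to noise over three replicate slides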
[18] = molecular target: Concanavalin-A (Canavalia ensiformis) (UniProt P02866); experiment: ConA small-molecule binders, primary screen, artefact control for SMM control protein annotation, biochemical, small-molecule microarray, Alexa647 label, 635 nm (AID 1127); details: ConA-A647 binding fluorescence, higher = more signal;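 also: z combines 667 nm emission intensity with signal-to-noise across three replicate slides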
Chain of Concanavalin-A (Canavalia ensiformis) (P02866 whole entry, looked up): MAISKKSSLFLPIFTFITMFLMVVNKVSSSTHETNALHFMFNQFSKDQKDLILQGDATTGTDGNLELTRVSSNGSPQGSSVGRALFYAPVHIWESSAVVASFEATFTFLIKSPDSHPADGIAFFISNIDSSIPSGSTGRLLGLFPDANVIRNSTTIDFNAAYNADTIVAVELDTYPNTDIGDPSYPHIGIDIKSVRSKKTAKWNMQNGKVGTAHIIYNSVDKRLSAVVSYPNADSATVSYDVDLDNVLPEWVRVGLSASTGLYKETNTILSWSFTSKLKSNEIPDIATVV

Chain of Albumin (Bos taurus) (P02769 whole entry, looked up): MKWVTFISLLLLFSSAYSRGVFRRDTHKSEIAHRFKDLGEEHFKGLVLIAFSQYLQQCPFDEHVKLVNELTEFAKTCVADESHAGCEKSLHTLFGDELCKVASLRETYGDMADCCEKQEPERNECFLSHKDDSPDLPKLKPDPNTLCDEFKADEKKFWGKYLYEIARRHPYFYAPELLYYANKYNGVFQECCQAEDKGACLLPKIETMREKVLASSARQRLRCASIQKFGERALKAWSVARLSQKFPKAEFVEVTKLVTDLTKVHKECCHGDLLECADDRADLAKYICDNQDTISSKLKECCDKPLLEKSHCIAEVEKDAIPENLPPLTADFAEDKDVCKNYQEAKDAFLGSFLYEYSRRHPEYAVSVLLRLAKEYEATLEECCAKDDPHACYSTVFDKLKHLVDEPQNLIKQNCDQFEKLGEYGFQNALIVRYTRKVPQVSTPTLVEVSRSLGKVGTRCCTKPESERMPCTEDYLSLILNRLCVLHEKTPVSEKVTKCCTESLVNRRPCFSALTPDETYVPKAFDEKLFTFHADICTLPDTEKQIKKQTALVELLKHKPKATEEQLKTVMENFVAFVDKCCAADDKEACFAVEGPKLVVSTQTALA
Chain of Alpha-bungarotoxin (Bungarus multicinctus) (P60615 whole entry, looked up): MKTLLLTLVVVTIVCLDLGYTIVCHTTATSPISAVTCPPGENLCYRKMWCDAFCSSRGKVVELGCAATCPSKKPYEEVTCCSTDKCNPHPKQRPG
Chain of Torsin-1A-interacting protein 1 (Homo sapiens) (Q5JTV8 whole entry, looked up): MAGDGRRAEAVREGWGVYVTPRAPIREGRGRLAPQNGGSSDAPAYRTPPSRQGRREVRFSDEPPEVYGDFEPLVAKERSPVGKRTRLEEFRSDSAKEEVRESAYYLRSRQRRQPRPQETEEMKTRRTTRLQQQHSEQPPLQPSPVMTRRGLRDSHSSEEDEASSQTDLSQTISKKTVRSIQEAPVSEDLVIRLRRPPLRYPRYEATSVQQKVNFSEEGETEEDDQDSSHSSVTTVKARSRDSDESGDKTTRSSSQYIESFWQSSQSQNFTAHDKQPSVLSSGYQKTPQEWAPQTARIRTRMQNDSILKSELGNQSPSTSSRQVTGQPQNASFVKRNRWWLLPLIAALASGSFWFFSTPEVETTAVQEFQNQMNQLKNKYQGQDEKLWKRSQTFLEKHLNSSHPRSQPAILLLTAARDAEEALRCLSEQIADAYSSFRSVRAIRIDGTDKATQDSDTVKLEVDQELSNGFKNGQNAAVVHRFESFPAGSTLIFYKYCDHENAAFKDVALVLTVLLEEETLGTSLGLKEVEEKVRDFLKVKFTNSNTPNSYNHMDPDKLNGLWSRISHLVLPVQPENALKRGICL
Chain of Left-right determination factor 2 (Homo sapiens) (O00292 whole entry, looked up): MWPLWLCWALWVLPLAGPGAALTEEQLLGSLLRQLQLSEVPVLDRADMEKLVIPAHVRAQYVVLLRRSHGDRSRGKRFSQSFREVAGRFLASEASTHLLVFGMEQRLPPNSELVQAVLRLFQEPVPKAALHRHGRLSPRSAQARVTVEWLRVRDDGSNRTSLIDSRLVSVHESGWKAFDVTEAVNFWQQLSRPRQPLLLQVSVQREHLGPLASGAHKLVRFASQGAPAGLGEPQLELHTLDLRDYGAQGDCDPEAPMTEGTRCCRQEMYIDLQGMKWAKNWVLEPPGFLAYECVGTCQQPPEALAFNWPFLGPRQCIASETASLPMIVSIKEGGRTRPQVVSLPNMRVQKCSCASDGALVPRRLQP

| Structure (SMILES) | composite z-score [1] | z-score [2] | composite z-score [3] | composite z-score [4] | composite z-score [5] | composite z-score [6] | composite z-score [7] | composite z-score [8] | composite z-score [9] | composite z-score [10] | composite z-score (Albumin (Bos taurus)) | composite Z-score [11] | composite z-score [12] | composite z-score [13] | composite z-score [14] | composite z-score [15] | composite z-score [16] | composite z-score (Sam68 (KHDRBS1)) | composite z-score [17] | composite z-score [18] |
| --- | --- | --- | --- | --- | --- | --- | --- | --- | --- | --- | --- | --- | --- | --- | --- | --- | --- | --- | --- | --- |
| COC(=O)[C@@]1(Cc2ccccc2)[C@H]2c3cc(C(=O)N(C)C)n(Cc4ccc(S(C)(=O)=O)cc4)c3C[C@H]2CN1C(=O)c1ccccc1 | -1.1 | -0.912 | -0.115 | 1.69 | 1.11 | 0.0613 | 0.954 | 0.35 | 1.29 | 0.548 | 1.13 | -0.368 (inactive) | 0.364 | 0.199 | 0.647 | 2.9 | 0.722 | 0.296 | -0.755 | 1.08 |
| NCCCCCCNC(=O)[C@@H]1C[C@@H]2C(=O)N3CCC[C@H]3C(=O)N2[C@@H]1c1cccc(OCCO)c1 | -0.0954 | 0.116 | 0.738 | 0.263 | -0.334 | -0.0286 | -0.0035 | -0.366 | 0.572 | 1.01 | 0.81 | 2.71 (inactive) | 0.113 | -0.15 | 0.709 | 0.729 | 1.02 | 0.462 | 1.16 | 1.14 |
| CCOC(=O)C1=CC[C@@H](c2ccc(OC)cc2)N(S(=O)(=O)c2ccc(C)cc2)[C@H]1c1ccc(C)cc1 | 1.33 | -0.12 | -0.0746 | 0.783 | 0.894 | 0.0509 | 0.216 | -0.201 | 0.467 | 0.611 | 0.446 | 0.477 (inactive) | 0.0203 | -0.084 | 0.222 | 1.99 | 0.423 | 1.34 | -0.554 | 0.669 |
| CC(C)c1nc2cc(Br)ccc2c(=O)o1 | 1.32 | -0.559 | 0.371 | 2 | 0.93 | -0.0367 | -0.427 | 0.418 | 1.61 | 0.868 | 0.915 | 0.19 (inactive) | 0.0493 | -0.0424 | 0.738 | 0.92 | 0.0912 | 0.711 | -0.552 | 1.09 |
| O=C1O[C@@H](c2ccccc2)[C@@H](c2ccccc2)N2[C@@H](c3ccccc3OCCO)[C@]3(C(=O)Nc4ccc(C#CCCO)cc43)[C@@H](C(=O)NC[C@H](O)c3ccccc3)[C@H]12 | 1.49 | -0.871 | -0.274 | 2.34 | 0.953 | 0.489 | -0.212 | 2.45 | 2.7 | 2.55 | 0.366 | 0.45 (inactive) | 0.307 | 0.255 | 0.557 | 2.25 | 1.31 | 1.28 | 0.454 | 1.12 |
| O=C1N(CCS(=O)(=O)c2ccccc2)c2ccccc2C[C@]12N=C(c1ccc(OCCCO)cc1)O[C@@H]2c1ccccc1 | 1.42 | -1.74 | 0.845 | 2.28 | 0.565 | 0.0704 | -0.0146 | 0.217 | 1.93 | 1.91 | 0.815 | 1.86 (inactive) | -0.221 | -0.0694 | 0.584 | 3.22 | 2.17 | 1.29 | 1.25 | 1.05 |
| COc1cc(C(O)C2C=CC3C(=O)N(c4ccccc4)C(=O)C3N2Nc2ccccc2F)cc(OC)c1OC (stereo not given) | 1.48 | -0.892 | 0.2 | 1.05 | -0.383 | 0.0357 | -0.0146 | 1.11 | 0.512 | 0.983 | 0.834 | 0.0894 (inactive) | 0.0436 | 0.0409 | 0.648 | 3.14 | 0.443 | 1.32 | -0.755 | 1.1 |
| CN(C)CCCNC(=O)[C@@]1(Cc2ccccc2I)c2ccccc2C(=O)N(C2CCCCC2)[C@H]1c1ccc(CO)cc1 | 0.664 | -3.49 | 0.0837 | 1.71 | 1.2 | -0.0057 | 1.26 | 0.0646 | 1.02 | 2.57 | 0.33 | 0.56 (inactive) | 0.417 | 0.227 | 0.443 | 1.57 | 0.653 | 1.31 | -0.0713 | 1.16 |
| COC(=O)C(CC#Cc1ccc2c(c1)[C@]1(C(=O)N2)[C@H](c2ccccc2OCCO)N2[C@H](c3ccccc3)[C@H](c3ccccc3)OC(=O)[C@H]2[C@@H]1C(=O)N1CCc2cc(OC)c(OC)cc2C1)C(=O)OC | 1.37 | -1.68 | 0.541 | 0.0823 | -0.34 | -0.117 | -0.0626 | -0.259 | 1.68 | 0.647 | 0.185 | 0.0296 (inactive) | 0.172 | -0.14 | 0.661 | 1.19 | 0.653 | 1.29 | 0.618 | 0.914 |
| COC(=O)[C@@]1(Cc2ccc(OC)cc2)[C@H]2c3cc(C(=O)N4CCCC4)n(Cc4ccc(C(F)(F)F)nc4)c3C[C@H]2CN1C(=O)c1ccccc1 | 0.381 | -2.25 | -0.412 | 0.0624 | -0.954 | 0.037 | -0.153 | 0.374 | 0.476 | -0.075 | 0.948 | -0.325 (inactive) | 0.361 | 0.0224 | 0.737 | 0.297 | 0.511 | 0.524 | -0.249 | -0.308 |
| COCCOC(=O)N1C(=O)[C@@]2(c3ccccc31)[C@H](C(=O)N1CCN(c3ncccn3)CC1)[C@H]1C(=O)O[C@H](c3ccccc3)[C@H](c3ccccc3)N1[C@@H]2c1ccccc1OCCO | 1.35 | -1.79 | 0.687 | 0.902 | 0.369 | -0.0462 | 0.704 | 0.26 | 0.405 | 0.749 | -0.448 | 0.196 (inactive) | 0.102 | -0.118 | 0.506 | 1.19 | 1.37 | 1.28 | 0.761 | 1.05 |
| CCCC=C(CCC)[C@@H](NC(=O)OCC(C)C)c1ccc(C(=O)OC)cc1 | 0.903 | -1.02 | 0.66 | 0.059 | -0.307 | -0.217 | -0.138 | -0.0496 | 0.0246 | -0.376 | -0.0782 | -0.773 (inactive) | -0.0328 | -0.15 | 0.133 | 0.141 | 0.35 | 0.687 | 0.436 | 0.256 |
| O=C1c2ccccc2[C@@]2(Cc3ccccc3N(Cc3ccccc3)C2=O)[C@H](c2ccc(CO)cc2)N1Cc1ccccc1Cl | -0.728 | 0.0868 | -0.44 | -0.223 | 0.306 | -0.202 | -0.412 | 0.105 | -0.881 | -0.0792 | 0.705 | 0.0507 (inactive) | -0.279 | -0.171 | -0.391 | -0.222 | 0.147 | -0.633 | -0.688 | -0.709 |
| CC(C)N1C(=O)C[C@@](C(=O)NCCN2CCOCC2)(c2ccc([N+](=O)[O-])cc2)[C@H]1c1ccc(CO)cc1 | -0.0369 | 0.323 | -1.07 | -0.701 | -0.272 | -0.298 | -0.221 | -0.478 | 2.15 | -0.418 | 0.408 | 1.96 (inactive) | -0.256 | -0.0836 | 0.642 | 2.2 | 1.24 | -0.395 | -1.26 | 0.257 |
| COCCCNC(=O)[C@@]1(CCC(=O)OC(C)(C)C)COC(c2ccc(OCCCO)cc2)=N1 | 1.48 | -1.11 | -0.148 | -0.664 | -0.0486 | -0.124 | -0.0169 | -0.603 | 2.01 | 0.778 | 0.483 | 0.507 (inactive) | 0.133 | -0.0485 | 0.619 | 3 | 0.504 | 1.28 | -0.42 | 0.286 |
| CN1C(=O)C2C=CC(C(O)c3ccc(-c4ccccc4)s3)N(NC(=O)OC(C)(C)C)C2C1=O (stereo not given) | 0.399 | -0.204 | 0.285 | 2.28 | 0.902 | 0.055 | -0.279 | 1.38 | 1.52 | 1.62 | 0.886 | 0.43 (inactive) | 0.435 | 0.164 | 0.689 | 1.65 | 0.714 | 1.23 | 0.0094 | 0.996 |
